According to PubChem BioAssay AID463173 (ICCB-Longwood Screening Facility, Harvard Medical School, 2010):
In all, about 52,000 compounds went through this assay and about 4,300 (8.3%) were called active. Rule as the data show it: active = survival mostly below about 52% (no sharp cut-off); inactive = mostly above about 56%. The list comes from a sample in which actives are over-represented; it also holds similar structures and randomly drawn compounds.

Tested on: DeltatarO mutant
Assay: growth inhibition of S. aureus wild type versus tarO mutant, primary screen, teichoic acid synthesis inhibitors, RN4220, OD600 (AID 463173)
Conditions: OD600, 18 h, active compounds read low, screened at 18.75 µg/mL (by protocol)

Row | SMILES | survival
1 | COc1ccc(CCNC(=O)c2cc3c(s2)-c2c(C)cccc2OC3)c(OC)c1 | 85% (inactive)
2 | CCOC(=O)c1ccccc1NC(=O)c1cn(CC(C)C)c(=O)c2cc(OC)c(OC)cc12 | 53% (inactive)
3 | O=C(O)c1cc(-c2ccccc2)nn1Cc1ccccc1 | 73% (inactive)
4 | CCn1cc(S(=O)(=O)c2cccc(C)c2)c(=O)c2cc(F)c(N3CCCC(C)C3)cc21 (centres undefined) | 84% (inactive)
5 | Cc1ccc2c(c1)-c1c(cnn1CC(=O)N1CCN(c3cccc(C(F)(F)F)c3)CC1)CO2 | 50% (inactive)
6 | Cn1c(=O)n(C)c2cc(NS(=O)(=O)c3ccccc3)c(NCc3ccccc3)cc21 | 68% (inactive)
7 | Cc1cc(NC(=O)CCCn2c(C)c3cnn(-c4ccccc4)c(=O)c3c2C)ccc1Br | 71% (inactive)
8 | COc1cccc(CN(Cc2ccco2)c2cnc(S(C)(=O)=O)nc2C(=O)Nc2cccc(Cl)c2C)c1 | 47% (active)
9 | CCOc1ccccc1NC(=O)c1c(NC(=O)c2ccccc2C)sc2c1CCC(C)C2 (centres undefined) | 65% (inactive)
10 | Cc1cccc(C(=O)NCc2nc3ccccc3n2Cc2ccccc2Cl)c1 | 106% (inactive)
11 | Cc1ccc(NCc2cccn2-c2nnc(N3CCCCCC3)s2)cc1 | 78% (inactive)
12 | Cc1ccc(Cl)cc1N1CCN(C(=O)c2ccc3nc(N4CCC(C)CC4)sc3c2)CC1 | 29% (active)
13 | Cc1ccc2nc(NC(=O)CSc3nccn3-c3ccc(Cl)cc3)sc2c1 | 71% (inactive)
14 | O=S(=O)(Nc1ccc(-c2ccc(N3CCCCC3)nn2)cc1)c1ccc(OC(F)(F)F)cc1 | 82% (inactive)
15 | COc1ccc(-c2cn3c(n2)sc2cc(C(=O)NCCc4ccc(OC)cc4OC)ccc23)cc1 | 65% (inactive)
16 | Cn1cc(C(c2ccccc2)c2ccc(Cl)s2)c2ccccc21 (centres undefined) | 102% (inactive)
17 | CCc1ccc(NC(=O)C(NS(=O)(=O)c2cccs2)C(C)C)cc1 (centres undefined) | 55% (active)
18 | COc1ccc(CCNC(=O)Cn2c(=O)c3sccc3n(CC(=O)Nc3cccc(C(F)(F)F)c3)c2=O)cc1OC | 82% (inactive)
19 | Cc1ccc2nc(CSc3nnc(NC(=O)COc4ccccc4)s3)cc(=O)n2c1 | 67% (inactive)
20 | CC(=O)N1CCC(N(Cc2ccc(C)o2)C(=O)Nc2ccc(C)cc2)CC1 | 96% (inactive)
21 | Cc1nc2c(C(=O)NCCc3ccccc3)c[nH]n2c(=O)c1Cc1ccc(F)cc1Cl | -16% (active)
22 | O=C(NCc1ccccc1F)C1CCN(Cc2cc3ccccc3n2Cc2cccc(Cl)c2)CC1 | 78% (inactive)
23 | COCCNC(=O)c1cnc2sc(N3CCC(C)CC3)nn2c1=O | 86% (inactive)

Row | SMILES | survival
24 | Cc1cccc(CC(=O)Nc2c(C(=O)Nc3cccc(F)c3)oc3ccccc23)c1 | 57% (inactive)
25 | Cc1ccc(Nc2nc3ccc(C)cc3nc2-n2nc(C)cc2C)c(C)c1 | 81% (inactive)
26 | COc1ccc(C2C(=O)N(C3CCC(C)CC3)CC(=O)N2Cc2ccc(C)cc2)cc1OC (centres undefined) | 86% (inactive)
27 | Cc1c(CCNS(=O)(=O)c2ccccc2)sc2nc(-c3ccc(Cl)cc3)nn12 | 6% (active)
28 | N#C/C(=C(/O)CN1C(=O)c2ccccc2C1=O)c1nc2ccccc2[nH]1 | 76% (inactive)
29 | COc1ccc(N2CCN(S(=O)(=O)CCNC(=O)c3ccc(C(F)(F)F)cc3)CC2)cc1 | 99% (inactive)
30 | CC1CCN(S(=O)(=O)c2ccc3c(c2)oc(=O)n3CC(=O)N2CCCCC2)CC1 | 66% (inactive)
31 | CCc1cccc(NC(=O)c2c(N3CCCC3=O)c3cc(C)ccc3n2C)c1 | 74% (inactive)
32 | COc1ccc(C(=O)c2cnc3ccc(C)cc3c2S(=O)(=O)c2ccccc2)cc1 | 69% (inactive)
33 | Nn1c(SCCC(=O)O)nnc1-c1ccccc1 | 83% (inactive)
34 | Cc1ccc(NC(=O)Nc2cn(C)c(=O)c3ccccc23)c(Cl)c1 | 89% (inactive)
35 | CCOC(=O)c1c(C)[nH]c(C)c1S(=O)(=O)NCC(=O)NCc1cccc(Br)c1 | 130% (inactive)
36 | O=C(CCNS(=O)(=O)c1ccc2c(c1)CCCC(=O)N2)NCc1ccc(Cl)cc1 | 96% (inactive)
37 | CN1CCN(C(CNC(=O)c2ccccc2)c2ccc3c(c2)OCO3)CC1 (centres undefined) | 76% (inactive)
38 | CC1CCCCN1C(=O)C1COc2ccccc2O1 (centres undefined) | 65% (inactive)
39 | COC(=O)c1cc(C)nc2c1c(=O)nc(SCc1cccc(C)c1)n2C1CC1 | 78% (inactive)
40 | COc1cccc(CNC(=O)CCn2nc(C)c3c(C)n(-c4ccccc4)nc3c2=O)c1 | 83% (inactive)
41 | COc1ccc(OC)c(Nc2ncc3c(n2)CCN(Cc2cc(OC)c(OC)c(OC)c2)C3)c1 | 81% (inactive)
42 | Cc1ccc(-c2nc(CS(=O)CC(=O)NCc3ccccc3Cl)c(C)o2)cc1 (centres undefined) | 54% (active)
43 | O=C(CNC(=O)c1ccc(Cl)cc1)OCc1cc(=O)n2ccsc2n1 | 72% (inactive)
44 | Cc1ccc(-c2noc(CNC(=O)c3ccc(C(C)(C)C)cc3)n2)cc1 | 79% (inactive)
45 | CSc1ccc(CNC(=O)c2cc3c(=O)n(Cc4ccco4)ccc3nc2C)cc1 | 94% (inactive)
46 | CCOC(=O)c1c(Nc2cccc(C(=O)OC)c2)nnc(-c2ccccc2)c1-c1ccccc1 | 16% (active)

Row | SMILES | survival
47 | Cc1ccc(-c2nc(CS(=O)(=O)CC(=O)NCCc3ccccc3)c(C)o2)cc1 | 100% (inactive)
48 | O=S(=O)(Nc1ccc(Cl)cc1)c1cccc(S(=O)(=O)c2ccc(Cl)c(Cl)c2)c1 | 37% (active)
49 | Cc1cc(C)c(S(=O)(=O)n2cnc(C)c2)c(C)c1 | 95% (inactive)
50 | CN(Cc1ccco1)S(=O)(=O)c1nnc(NC(=O)c2cccc(Cl)c2)s1 | 5% (active)
51 | Cc1ccc(CNC(=O)CSc2c(C(C)C)cnc3c2c(=O)n(C)c(=O)n3C)cc1 | 85% (inactive)
52 | O=C1Nc2c(c(=O)[nH]c(=O)n2-c2ccc(F)cc2)C1(NS(=O)(=O)c1ccc(Cl)cc1)C(F)(F)F (centres undefined) | 59% (inactive)
53 | CCOc1ccc(N2CC(c3nc4ccccc4n3CCCOc3ccccc3)CC2=O)cc1 (centres undefined) | 51% (inactive)
54 | CCOc1ccc(NS(=O)(=O)c2ccc3[nH]cc(C(=O)N(C)C4CCCCC4)c(=O)c3c2)cc1 | 76% (inactive)
55 | Cc1ccc(NC(=O)CSc2nc3nccnc3c(=O)n2CCc2c[nH]c3ccccc23)cc1 | 82% (inactive)
56 | Cc1cc(N2CCCCC2)nc2ccc(NC(=O)c3cccc(Cl)c3)cc12 | 0% (active)
57 | Cc1cccc(NC(=O)c2cc3c(=O)n4cccc(C)c4nc3s2)c1C | 65% (inactive)
58 | COc1ccc(-c2cc(C(=O)Nc3c(C)nn(Cc4ccccc4C)c3C)no2)cc1 | 51% (inactive)
59 | COc1ccc(CCNC(c2ccc(F)cc2)c2nnc(-c3ccccc3Cl)o2)cc1OC (centres undefined) | 57% (inactive)
60 | COc1ccc(S(=O)(=O)Nc2ccc3oc4c(c3c2)CCCC4)cc1 | 27% (active)
61 | CCc1ccc(C2=NN(CCC(=O)NCCc3ccc(Cl)cc3)C(=O)CC2)cc1 | 128% (inactive)
62 | CCOC(=O)c1cnc2c(C)c(Cl)ccc2c1Nc1ccc(C)cc1C | 142% (inactive)
63 | Cc1ccc(-n2ncc3c(N4CCCCCC4)ncnc32)cc1Cl | 102% (inactive)
64 | Cc1ccc2cccc(NC(=O)c3ccc(OC(C)C)cc3)c2n1 | 95% (inactive)
65 | CCCNc1c2c(nc3ccccc13)CC(C)(C)CC2=O | 66% (inactive)
66 | CCc1ccc(NC(=O)Cn2nc(SC)c(S(=O)(=O)c3ccc(OC)cc3)c2N)cc1 | 118% (inactive)
67 | CC(C)c1ccc(NC(=O)Cn2cc(S(=O)(=O)Cc3cccc(Cl)c3)c3ccccc32)cc1 | 76% (inactive)
68 | CCC1CN(C(=O)N2CCC(C(=O)NCCN(CC)CC)CC2)c2cc(C)ccc2O1 (centres undefined) | 94% (inactive)
69 | CCCOc1ccc(C(=O)Nc2cccc(NC(=O)c3cccc(Cl)c3)c2)cc1 | 70% (inactive)

Row | SMILES | survival
70 | Cc1ccc(NC(=O)N2CCc3cc(S(=O)(=O)N4CCC(C)CC4)ccc32)cc1F | 105% (inactive)
71 | CCOc1ccc(C(=O)NCc2ccc3c(c2)CCN3C(=O)c2ccccc2)cc1 | -2% (active)
72 | Cc1cccc(NC(=O)CSc2ncc(-c3ccccc3)[nH]2)c1C | 51% (inactive)
73 | Cc1ccccc1-c1nnc(CN2CCN(c3ccccn3)CC2)o1 | 120% (inactive)
74 | COc1ccccc1Nc1nc(-c2ccccc2Cl)c2cc(Br)ccc2n1 | 125% (inactive)
75 | CCOC(=O)c1cnc2cc(C(F)(F)F)ccc2c1N1CCN(c2cccc(Cl)c2)CC1 | 84% (inactive)
76 | CCOc1ccccc1NC(=O)C(CC)Sc1nc2ccncc2[nH]1 (centres undefined) | 122% (inactive)
77 | CCc1c(C)c2ccc(O)c(CN3CCN(c4ccc(F)cc4)CC3)c2oc1=O | 55% (inactive)
78 | Cc1cc(C)cc(N2C(=O)CC(c3ccc(C(F)(F)F)cc3)C3=C2COC3=O)c1 (centres undefined) | 72% (inactive)
79 | CCOC(=O)C(C)NC(=O)c1cc2c(=O)[nH]c3ccc(C)cc3c2s1 (centres undefined) | 57% (inactive)
80 | Cc1ccc(S(=O)(=O)Nc2nc3n(n2)C(c2ccc(Cl)cc2)C=C(c2ccccc2)N3)cc1 (centres undefined) | 2% (active)
81 | COc1cc(NC(=O)c2cc3ccccn3n2)cc(OC)c1OC | 69% (inactive)
82 | CCCCNC(=O)C1CCN(c2nc3ccccc3nc2C(F)(F)F)CC1 | 115% (inactive)
83 | Cc1nc2c(C(=O)NCCc3ccc(Cl)cc3)c[nH]n2c(=O)c1Cc1ccccc1F | -12% (active)
84 | O=C(NC1CCCCC1)C(c1cccs1)N(Cc1ccco1)C(=O)C1COc2ccccc2O1 (centres undefined) | 96% (inactive)
85 | Cn1cc(C(=O)NCc2ccccc2)c(=O)c2cc(S(=O)(=O)N3CCCCCC3)ccc21 | 118% (inactive)
86 | CCOc1ccc(C2=NC(c3cccs3)=Nc3ccc(CC)cc3N2)cc1OCC | 77% (inactive)
87 | Cc1cc(C)c2c(CC(=O)Nc3ccc(S(=O)(=O)N4CCCCC4)cc3)coc2c1 | 76% (inactive)
88 | CCCCNC(=O)C1(NC(=O)Nc2ccccc2)CCCCC1 | 74% (inactive)
89 | CCc1cccc(C)c1NC(=O)C1CCN(S(=O)(=O)c2c(C)noc2/C=C/c2c(C)cc(C)cc2C)CC1 | 81% (inactive)
